Data from PubChem BioAssay AID1159580 (chemical genetic matrix, 2015).
Among all 5,500 compounds or so, about 2,000 (36%) were called active. About 18% were inconclusive and are not listed. No stated cut-off is given here; in the data, active means normalized growth mostly below about 0.91 (no sharp cut-off); inconclusive means no clear call, values can overlap the other calls; inactive means mostly above about 0.92. The list shows a part of the results.

Experiment: chemical genetic growth profiling, strain panel (AID 1159580);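 further: tested at 20 µM; growth read once vehicle control cultures reached saturation at 30 °C; 1 = growth at the plate median or of vehicle wells; lower values mean less growth of the strain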
Conditions: S. cerevisiae deletion strains, growth OD

Measured: normalized growth

O=C(CSCc1csc2ccccc12)Nc1ccc(F)c(Cl)c1
active: locus YHR030C, strain SLT2, hits give low values 0.821 | locus YLR113W, strain HOG1, hits give low values 0.68 | locus YPL256C, strain CLN2, hits give low values 0.754
inactive: locus YAR019C, strain CDC15, hits give low values 0.978 | locus YBL105C, strain PKC1, hits give low values 0.977 | locus YBR135W, strain CKS1, hits give low values 0.973 | locus YBR136W, strain MEC1, hits give low values 0.981 | locus YBR160W, strain CDC28, hits give low values 0.974 | locus YDL017W, strain CDC7, hits give low values 0.98 | locus YDL028C, strain MPS1, hits give low values 0.982 | locus YDL101C, strain DUN1, hits give low values 0.999 | locus YDL108W, strain KIN28, hits give low values 0.973 | locus YDL132W, strain cdc53, hits give low values 0.982 | locus YDL214C, strain PRR2, hits give low values 0.885 | locus YDR052C, strain DBF4, hits give low values 0.99 | locus YDR054C, strain cdc34, hits give low values 0.97 | locus YDR226W, strain ADK1, hits give low values 0.986 | locus YDR477W, strain SNF1, hits give low values 0.909 | locus YER123W, strain YCK3, hits give low values 0.884 | locus YER133W, strain GLC7, hits give low values 0.921 | locus YFL009W, strain cdc4, hits give low values 0.978 | locus YFL029C, strain CAK1, hits give low values 0.975 | locus YFR003C, strain YPI1, hits give low values 0.978 | locus YFR019W, strain FAB1, hits give low values 0.93 | locus YFR028C, strain CDC14, hits give low values 0.975 | locus YGR040W, strain KSS1, hits give low values 0.917 | locus YGR052W, strain FMP48, hits give low values 0.925 | locus YGR092W, strain DBF2, hits give low values 0.878 | locus YHR079C, strain IRE1, hits give low values 0.858 | locus YHR082C, strain KSP1, hits give low values 0.896 | locus YHR205W, strain SCH9, hits give low values 0.845 | locus YIL147C, strain SLN1, hits give low values 0.984 | locus YJL095W, strain BCK1, hits give low values 0.877 | locus YJL128C, strain PBS2, hits give low values 0.946 | locus YJL157C, strain FAR1, hits give low values 0.875 | locus YJR016C, strain ILV3, hits give low values 0.972 | locus YJR066W, strain TOR1 (second series), hits give low values 0.893 | locus YJR066W, strain TOR1, hits give low values 0.889 | locus YKL048C, strain ELM1, hits give low values 0.952 | locus YKL067W, strain YNK1, hits give low values 0.897 | locus YKL101W, strain HSL1, hits give low values 0.89 | locus YKL193C, strain SDS22, hits give low values 0.977 | locus YKL203C, strain TOR2, hits give low values 0.96 | locus YLR133W, strain CKI1, hits give low values 0.899 | locus YLR403W, strain SFP1, hits give low values 0.889 | locus YML070W, strain DAK1, hits give low values 0.849 | locus YMR001C, strain CDC5, hits give low values 0.977 | locus YMR205C, strain PFK2 (second series), hits give low values 0.904 | locus YMR277W, strain FCP1, hits give low values 0.978 | locus YNL006W, strain LST8, hits give low values 0.978 | locus YNL020C, strain ARK1, hits give low values 0.887 | locus YNL161W, strain CBK1, hits give low values 0.977 | locus YNL183C, strain NPR1, hits give low values 0.879 | locus YNL207W, strain RIO2, hits give low values 0.974 | locus YNL222W, strain SSU72, hits give low values 0.966 | locus YNL307C, strain MCK1 (second series), hits give low values 0.877 | locus YOL078W, strain AVO1, hits give low values 0.979 | locus YOL136C, strain PFK27, hits give low values 0.843 | locus YOR061W, strain CKA2, hits give low values 0.895 | locus YOR119C, strain RIO1, hits give low values 0.965 | locus YOR231W, strain MKK1, hits give low values 0.814 | locus YOR329C, strain SCD5, hits give low values 0.982 | locus YPL031C, strain PHO85, hits give low values 0.906 | locus YPL153C, strain RAD53, hits give low values 0.897 | locus YPL204W, strain HRR25, hits give low values 0.907 | locus YPL209C, strain IPL1, hits give low values 0.973 | locus YPR025C, strain CCL1, hits give low values 0.975 | locus YPR106W, strain ISR1, hits give low values 0.961 | locus YPR111W, strain DBF20, hits give low values 0.952 | strain NNK1, hits give low values 0.956 | strain TSCII, hits give low values 0.977
